Experimental data: PubChem BioAssay (NCATS)
Records with an inconclusive call do not appear. Active and inactive are the calls of the source. Calls follow the shape of the dose curve; as a rule, active = well fitted curve in the direction sought with a large enough effect; inconclusive = small, poorly fitted or top-dose-only effect, or another doubt; inactive = no such curve, though single readings can be large; an effect the other way counts as inactive or inconclusive.

What was measured:
[1] = target: Glutathione peroxidase 1 (Homo sapiens) (UniProt P07203); assay: Primary qHTS Assay for Inhibitors of Recombinant Selenoprotein Glutathione Peroxidase 1 (GPX1) (AID 1845191); also: nearly all actives have a fitted effect of over 65% in size; as to activity, negative = inhibition: % is scaled to controls: 0 for no effect and ±100 for the full control effect
How it was run: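 GPX1 10 nM, GR 100 nM, GSH 1 mM, NADPH 0.5 mM, CHP 0.5 mM (final). 30-min cpd preincubation, RT. Ex340/Em450 read t=0, t=15 min.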

[2] = target: Phospholipid hydroperoxide glutathione peroxidase GPX4 (Homo sapiens) (UniProt P36969); assay: Primary qHTS Assay for Inhibitors of Recombinant Selenoprotein Glutathione Peroxidase 4 (GPX4) (AID 1845192); also: nearly all actives have a fitted effect of over 65% in size; as to activity change, negative = inhibition: series mostly up to about 50 µM; % is scaled to controls: 0 for no effect and ±100 for the full control effect
How it was run: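 qHTS, GR-coupled: GPX4 200 nM + cpd 30 min RT → GSH 1 mM, NADPH 0.5 mM, GR 100 nM → CHP 0.5 mM start; fluor 340/450 at t0 and t15 min; no-enzyme wells as control.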

[3] = target: Luciferin 4-monooxygenase (Photinus pyralis) (UniProt P08659); assay: Primary firefly luciferase (FLuc) qHTS assay for identification of artifact compounds. (AID 1845220); also: nearly all actives have a fitted effect of over 60% in size; also: potency is read from the fitted curve at half-maximal effect;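 as to activity change, negative = inhibition: series mostly up to about 54 µM; plate controls were DMSO vehicle for no effect and no enzyme for full effect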
How it was run: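 qHTS, 15 min compound preincubation with substrate (10 uM luciferin, 10 uM ATP) at RT, then 10 nM FLuc; 5 min; luminescence; % inhibition vs no-enzyme/DMSO controls, 4-parameter Hill fit.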

[4] = Primary redox qHTS assay for identification of artifact compounds. (AID 1845223);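 also: 0% = DMSO and 100% = reference compound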
How it was run: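 Redox-cycling detection via DTT (250 uM final) oxidation coupled to Amplex Red (25 uM)/HRP (250 mU/mL) in HBSS. 15 min preincubation plus 30 min after DTT, room temperature. Ex/Em 525/598 nm; 4-parameter Hill fit against DMSO and 10 uM DA3003.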

[5] = test system: Nanoluciferase (engineered Oplophorus gracilirostris luciferase); assay: Primary Nanoluciferase (NLuc) qHTS assay for identification of artifact compounds. (AID 1845222); also: series mostly up to about 54 µM
How it was run: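 Luminescence read-out of secreted NLuc in S16 cell conditioned medium (1:55); compounds tested with 15 min RT preincubation, then Nano-Glo substrate 1:100, 5 min. % inhibition vs no-enzyme and DMSO controls, 4-parameter Hill fit.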

[6] = Primary fluorescence-based thiol-reactive (MSTI) qHTS assay for identification of artifact compounds. (AID 1845221);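 also: series mostly up to about 54 µM; thiol-reactive compounds lower the probe fluorescence signal; nearly all actives have a fitted effect of over 65% in size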
How it was run: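 Thiol-reactive compounds detected by quenching of 4 uM MSTI fluorescence (525/598 nm) after 1 h room-temperature dark incubation in PBS pH 7.4, 2% DMSO. qHTS titration; percent inhibition Hill-fitted against Acetyl-MSTI/MSTI controls.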

Phospholipid hydroperoxide glutathione peroxidase GPX4 (Homo sapiens), sequence (P36969 whole entry, looked up): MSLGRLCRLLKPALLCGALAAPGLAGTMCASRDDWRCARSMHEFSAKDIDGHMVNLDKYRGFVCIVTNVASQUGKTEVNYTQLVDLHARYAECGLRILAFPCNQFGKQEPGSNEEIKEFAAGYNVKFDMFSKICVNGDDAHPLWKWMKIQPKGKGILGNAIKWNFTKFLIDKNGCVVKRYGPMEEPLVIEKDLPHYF
Glutathione peroxidase 1 (Homo sapiens), sequence (P07203 whole entry, looked up): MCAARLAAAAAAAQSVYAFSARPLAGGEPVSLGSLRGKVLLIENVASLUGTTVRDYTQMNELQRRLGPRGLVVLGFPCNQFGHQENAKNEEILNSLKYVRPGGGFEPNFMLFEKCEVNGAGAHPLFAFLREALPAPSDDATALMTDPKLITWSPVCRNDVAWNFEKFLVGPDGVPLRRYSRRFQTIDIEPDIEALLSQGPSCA

COc1ccc(-n2[nH]c(=O)c3[nH]c4cc(Cl)ccc4c(=O)c3c2=O)c(C)c1
inactive: Potency [1] | Potency [2] | Potency [3] | Potency [4]

COc1cc(N)c(Cl)cc1C(=O)NC[C@@H]1CCN2CCC[C@@H]12
inactive: Potency [1] | Potency [2] | Potency [3] | Potency [5]

C[C@@H]1CCC/C=C/[C@H]2CC(=O)C[C@@H]2[C@@H](O)/C=C/C(=O)O1
inactive: Potency [1] | Potency [2] | Potency [3] | Potency [5]

COc1c(/C=C/C(C)(C)O)ccc2c1C(=O)OCc1cc(C)cc(O)c1O2
inactive: Potency [1] | Potency [2] | Potency [3] | Potency [5]

CC1CC(=O)C2=C(CCC3(O)C(O)c4c(O)cccc4C(=O)C23O)C1 (stereo not given)
inactive: Potency [1] | Potency [2] | Potency [3] | Potency [5] | Potency [4]

COc1ccc(C2(O)c3ccccc3NC(=O)C2O)cc1 (stereo not given)
inactive: Potency [1] | Potency [2] | Potency [3] | Potency [5] | Potency [4]

Cc1ccc(S(=O)(=O)n2ccc(-c3c(-c4ccc(Cl)cc4)noc3C)n2)cc1
inactive: Potency [1] | Potency [2] | Potency [6] | Potency [5] | Potency [4]

C[C@@H]1O[C@@H](O[C@@H]2[C@@H](O[C@@H]3O[C@@H](C)[C@H](O[C@@H]4OC[C@H](O)[C@H](O[C@@H]5OC[C@@H](O)[C@H](O)[C@H]5O)[C@H]4O)[C@@H](O[C@@H]4OC[C@](O)(CO)[C@H]4O)[C@H]3O)[C@H](OC(=O)[C@]34CCC(C)(C)C[C@H]3C3=CCC5[C@@]6(C)C[C@H](O)[C@H](O[C@@H]7O[C@H](CO[C@@H]8OC[C@H](O)[C@H](O)[C@H]8O)[C@@H](O)[C@H](O)[C@H]7O)C(C)(C)C6CC[C@@]5(C)[C@]3(C)C[C@H]4O)OC[C@H]2O)[C@H](O)[C@H](O)[C@H]1O (stereo not given in full)
inactive: activity, negative = inhibition [1] 1.11% [at 9.52 µM] | activity change, negative = inhibition [2] -0.822% [at 9.73 µM] | activity change, negative = inhibition [3] 1.22% [at 11.6 µM] | activity, negative = inhibition [5] 1.99% [at 11.6 µM] | redox activity (% of DA3003) [4] 6.31% [at 11.5 µM]

Cc1ccc(S(=O)(=O)Nc2ccccc2N2CCCCC2)s1
inactive: Potency [1] | Potency [2] | Potency [3] | Potency [5] | Potency [4]

NCc1ccc(Nc2ncc(F)c(Nc3ccccc3)n2)cc1
inactive: Potency [1] | Potency [2] | Potency [3] | Potency [5] | Potency [4]

CO[C@H]1C[C@@H]2CC[C@@H](C)[C@@](O)(O2)C(=O)C(=O)N2CCCC[C@H]2C(=O)O[C@H]([C@H](C)C[C@H]2CC[C@@H](OP(C)(C)=O)[C@H](OC)C2)CC(=O)[C@H](C)/C=C(\C)[C@@H](O)[C@@H](OC)C(=O)[C@H](C)C[C@H](C)/C=C/C=C/C=C/1C
inactive: Potency [1] | Potency [2] | Potency [3] | Potency [5]

CCN(CC)Cc1ccc(C(=O)N(CCc2ccccc2OC)[C@@H]2CCNC2)cc1
inactive: Potency [1] | Potency [2] | Potency [3] | Potency [5] | Potency [4]

C/C=C/C=C/C(O)=C1\C(=O)[C@]2(C)C3C(C(=O)CC/C=C/C)=C(O)C4(C)C1[C@]1(C)O[C@@]4(O)[C@@]3(C)O[C@@]12O
inactive: Potency [1] | Potency [2] | Potency [3] | Potency [5]

COc1ccc(C(O)C(C)OC2OC(CO)C(O)C(O)C2O)cc1 (stereo not given)
inactive: Potency [1] | Potency [2] | Potency [3] | Potency [5] | Potency [4]

CC1=C2C(O)C(=O)OC(c3ccoc3)C2(C)CCC1O (stereo not given)
inactive: Potency [1] | Potency [2] | Potency [3] | Potency [5] | Potency [4]

C/C=C1\[C@H](O[C@@H]2O[C@H](CO)[C@@H](O)[C@H](O)[C@H]2O)OC=C2C(=O)OCCc3ccc(O)c(c3)Oc3ccc(cc3)CCOC(=O)C[C@H]21
inactive: Potency [1] | Potency [2] | Potency [3] | Potency [5]

C=C1CCC2C(C)(C)CCC[C@]2(C)[C@H]1C/C=C(\CO)C(=O)C(=O)O (stereo not given in full)
inactive: Potency [1] | Potency [2] | Potency [3] | Potency [5] | Potency [4]

CC1(C)CCCC2(C)C(CO)C(CO)=CCC12 (stereo not given)
inactive: Potency [1] | Potency [2] | Potency [3] | Potency [5] | Potency [4]

CN=C(N)NCCCCC/C=C(/C)CC(C)C1OC(=O)C(C)C(O)/C=C/C(C)C(O)CC(O)C(C)C(O)CCC(C)C(O)CC2(O)OC(CC(OC(=O)CC(=O)O)CC(O)CC(O)C(C)C(O)/C(C)=C/CCC1C)CC(O)C2O (stereo not given)
inactive: Potency [1] | Potency [2] | activity change, negative = inhibition [3] -2.65% [at 11.6 µM] | activity, negative = inhibition [5] -0.658% [at 11.6 µM] | redox activity (% of DA3003) [4] -4.57% [at 11.5 µM]

Cc1noc(=O)c2ccc(NC(=O)C(O)(CC(C)(C)c3cccc4c3OCC4)C(F)(F)F)cc12 (stereo not given)
inactive: Potency [1] | Potency [2] | Potency [3] | Potency [5] | Potency [4]

C=C1C(OC(C)=O)CCC2(C)CC3(OC)OC(=O)C(C)=C3CC12 (stereo not given)
inactive: Potency [1] | Potency [2] | Potency [3] | Potency [5] | Potency [4]

COc1ccc([C@@]2(O)c3c(ccc4c3OC(C)(CCC=C(C)C)C=C4)NC(=O)[C@@H]2OC)cc1 (stereo not given in full)
inactive: Potency [1] | Potency [2] | Potency [3] | Potency [5] | Potency [4]

O=C1C=CC(O)(/C=C/C(=O)OC[C@H]2O[C@@H](Oc3ccc(O)cc3)[C@H](O)[C@@H](O)[C@@H]2O)C=C1
inactive: Potency [1] | Potency [2] | Potency [3] | Potency [5] | Potency [4]

O=C(CCc1ccccc1)N1CCC(O)(Cn2cnc3cc(Cl)ccc3c2=O)CC1
inactive: Potency [1] | Potency [2] | Potency [6] | Potency [5]

C=C1CCC2C(C)(C)C(O)CCC2(C)C1CCC(C)CCOC(C)=O (stereo not given)
inactive: Potency [1] | Potency [2] | Potency [3] | Potency [5] | Potency [4]

N#CC(c1ccnc(OCc2ccc(CN3CCOCC3)cc2)n1)c1nc2ccccc2s1 (stereo not given)
inactive: Potency [1] | Potency [2] | Potency [5] | Potency [4]
active: Potency [3] 426 nM

COc1cc2ncnc(Nc3ccc(O)cc3)c2cc1OC
inactive: Potency [1] | Potency [2] | Potency [3] | Potency [5] | Potency [4]

CC(=O)O[C@@H]1CC(C)=C2[C@H]1[C@H](C)CC[C@H]2/C=C(\C)C(=O)O
inactive: Potency [1] | Potency [2] | Potency [3] | Potency [5]

CC(C)[N+]1(C)C2CCC1CC(OC(=O)C(CO)c1ccccc1)C2 (stereo not given)
inactive: Potency [1] | Potency [2] | Potency [3] | Potency [5] | Potency [4]

C=CC(C)(C)c1[nH]c2cc3c(cc2c1CC1NC(=O)C2=CCCN2C1=O)C=CC(C)(C)O3 (stereo not given)
inactive: Potency [1] | Potency [2] | Potency [3] | Potency [5] | Potency [4]

C=CC(=O)Nc1cc(Nc2ncc(Cl)c(-c3c[nH]c4ccccc34)n2)c(OC)cc1N(C)CCN(C)C
inactive: Potency [1] | Potency [2] | Potency [3] | Potency [5]
